Common to all, as to assay: NCI-60 one-dose screen, 48 h (100 = growth as untreated, 0 = no growth, -100 = all killed)
Holding throughout (conditions): 10 µM unless noted

In experiment [1] the test system is SK-MEL-2 melanoma.
Experiment [2] concerns EKVX NSCLC.
Experiment [3] concerns SN12C renal.
Experiment [4] concerns UO-31 renal.
The test system of experiment [5] is TK-10 renal.
Experiment [6] concerns ACHN renal.
Experiment [7] deals with A498 renal.
Experiment [8] concerns CCRF-CEM leukemia.
Experiment [9] concerns MOLT-4 leukemia.
Experiment [10] has as its system SR leukemia.

From PubChem BioAssay (NCI) come the findings set out here.

SMILES strings stand for the structures. This is part of a sample that, as a whole, favours compounds with a hit. Of some 83,000 tested, about 20% had one in any assay.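 Cells were grown in 96-well plates and exposed to the test compound at a single concentration for 48 hours; results are reported as percent growth, with values below 10 considered active.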 Values without a mark were called inactive. Active and inactive are the calls of the source.

For the compound `COc1ccc(-c2cc(-c3nnc(SCC(=O)Nc4ccc(C(C)=O)cc4)o3)c3ccccc3n2)cc1`, the growth in [1] was 40.1%; in experiment [2], 23.2%; in experiment [3] it was -40.5% (active); in experiment [4] it was -70.7% (active); in experiment [5], -28.8% (active); in [6], -11.6% (active). Also, the growth in experiment [7] was 18.3%; in experiment [8], 32.7%; in experiment [9] it was 23%; in experiment [10] it was -19.5% (active).
With `O=C1CC(c2ccc(O)c(O)c2)Oc2cc(O)c([C@@H]3O[C@H](CO)[C@@H](O)[C@H](O)[C@H]3O)c(O)c21` (stereo not given in full), the growth in experiment [1] was 104%; in experiment [2], 99.5%; in [3], 98.7%; in [4], 103%; in experiment [5], 106%; in experiment [6], 102%. Besides, the growth in [7] was 108%; in [8], 97.3%; in experiment [9], 100%; in experiment [10] it was 98.6%.
For `CCCS(=O)(=O)Nc1ccc(F)c(C(=O)c2c[nH]c3ncc(-c4ccc(OCCCC5CCCCN5)nc4)cc23)c1F` (stereo not given), the growth was 58.5% in experiment [1]; 89.7% in experiment [2]; 62.5% in experiment [3]; 102% in experiment [4]; 81.2% in experiment [5]; 92.3% in experiment [6]. Further, the growth in [7] was 64.8%; in experiment [8], 56.5%; in [9], 43.1%; in [10], 43.1%.
On to `COC1=CC=CC2(OC)C3(O)CCCc4cccc(c43)N3C(=O)COC132` (stereo not given), for which the growth in [1] was 93.9%; in experiment [2], 98.6%; in experiment [3], 101%; in [4] it was 82.1%; in experiment [5], 96.7%; in [6], 105%. Also, the growth in experiment [7] is 98.4%; in [8], 94.8%; in [9], 97.8%; in experiment [10], 109%.
Turning to `COc1cc2c(Nc3ccc(NC(=O)Nc4ccc(Cl)c(C(F)(F)F)c4)c(Cl)c3)ncnc2cc1OCCCN1CCN(C)CC1`, the growth in experiment [1] is -37.9% (active); in experiment [2], 52.5%; in experiment [3], 18.6%; in experiment [4], 54.9%; in experiment [5], 20.5%; in experiment [6], 35%. The growth in experiment [7] was 39.7%; in experiment [8], -15.4% (active); in [9], -43.7% (active); in experiment [10], -40.5% (active).
In the case of `NS(=O)(=O)c1ccc(C2C3=C(CCCC3=O)OC3=C2C(=O)c2ccccc2C3=O)cc1` (stereo not given), the growth is -74% (active) in experiment [1]; -55.4% (active) in [2]; -52.7% (active) in experiment [3]; -21.6% (active) in [4]; -92.6% (active) in experiment [5]; -78.9% (active) in experiment [6]. The growth was -68.9% (active) in experiment [7], -10.5% (active) in experiment [8], -54.6% (active) in [9] and -19.9% (active) in experiment [10].
With `COc1cc2nc3c(=O)n(-c4ccc(C#N)cc4)cnn3c(=O)c2cc1OC`, the growth in [1] was 94.4%; in experiment [2], 93.9%; in experiment [3], 99%; in experiment [4], 83.6%; in experiment [5] it was 104%; in [6] it was 100%. Further, the growth is 113% in [7], 143% in [8], 91.3% in experiment [9] and 94.1% in experiment [10].
`COc1cc(NC(=O)COc2cc(C)nc3ccc(OC)cc23)cc(OC)c1`: the growth in [1] was 92.2%; in experiment [2], 91.5%; in experiment [3], 88.9%; in experiment [4], 69.8%; in experiment [5], 96.5%; in experiment [6] it was 82%. The growth in experiment [7] is 63.7%; in experiment [8] it was 82%; in [9] it was 89.9%; in [10] it was -8.57% (active).
For `Cc1nc2sc(C(=O)Nc3cccc4ccccc34)c(N)c2cc1C(C)O` (stereo not given), the growth was 36.5% in experiment [1]; 36.7% in [2]; 36% in experiment [3]; 48.6% in experiment [4]; 75.2% in experiment [5]; 42.8% in [6]. For the same compound, the growth in experiment [7] was 24.2%; in experiment [8], 9.13% (active); in experiment [9] it was 13.3%; in experiment [10] it was 12.3%.
With `NS(=O)(=O)c1ccc(-n2nc(-c3ccccc3)ccc2=O)cc1`, the growth in experiment [1] was 101%; in [2] it was 118%; in experiment [3], 97.7%; in [4] it was 91.9%; in experiment [5], 132%; in [6], 108%. Also, the growth in experiment [7] is 102%; in experiment [8], 95.6%; in experiment [9] it was 96.4%; in experiment [10] it was 83.9%.
In the case of `O=CN1N=C(c2ccc(F)cc2)CC1c1cccc(Nc2ccnc3cc(C(F)(F)F)ccc23)c1` (stereo not given), the growth in experiment [1] is 54.2%; in [2], 50.6%; in experiment [3] it was 81%; in experiment [4], 44.6%; in experiment [5], 62.7%; in experiment [6], 54.4%. Also, the growth in experiment [7] is 49.6%; in experiment [8] it was 44.8%; in experiment [9], 23.1%; in [10] it was 20.2%.
As to `O=C(CCl)N1CCCc2ccccc21`, the growth in experiment [1] was 110%; in [2] it was 96.4%; in [3], 93.8%; in [4], 82.8%; in experiment [5], 102%; in experiment [6], 101%. For the same compound, the growth was 94.5% in [7], 96.8% in experiment [8], 93.5% in experiment [9] and 101% in experiment [10].
